For seven compounds, residual activity results are on record in ChEMBL document CHEMBL2218924, “A broad activity screen in support of a chemogenomic map for kinase signalling research and drug discovery” (Biochem J, 2013).

For assay [1], the target named is T1, Testis-specific serine/threonine-protein kinase 2 (Homo sapiens) (UniProt Q96PF2).
T1 sequence (whole entry): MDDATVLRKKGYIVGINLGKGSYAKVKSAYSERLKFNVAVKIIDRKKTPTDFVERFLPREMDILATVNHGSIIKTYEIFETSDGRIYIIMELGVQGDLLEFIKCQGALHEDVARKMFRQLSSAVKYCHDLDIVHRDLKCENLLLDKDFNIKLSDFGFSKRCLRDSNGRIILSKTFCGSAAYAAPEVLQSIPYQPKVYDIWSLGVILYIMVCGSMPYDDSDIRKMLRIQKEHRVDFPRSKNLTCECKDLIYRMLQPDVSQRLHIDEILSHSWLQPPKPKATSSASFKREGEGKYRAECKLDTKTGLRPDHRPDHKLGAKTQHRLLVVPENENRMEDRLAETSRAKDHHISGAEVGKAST
The settings on record: at 1 µM.

The target of assay [2] is Hepatocyte growth factor receptor (Homo sapiens) (UniProt P08581). Particulars: at 10 µM.
The target in assay [3] is MAP kinase-interacting serine/threonine-protein kinase 2 (Homo sapiens) (UniProt Q9HBH9). The settings on record: at 10 µM.
The target of assay [4] is T2, Muscle, skeletal receptor tyrosine-protein kinase (Homo sapiens) (UniProt O15146).
T2 sequence (whole entry): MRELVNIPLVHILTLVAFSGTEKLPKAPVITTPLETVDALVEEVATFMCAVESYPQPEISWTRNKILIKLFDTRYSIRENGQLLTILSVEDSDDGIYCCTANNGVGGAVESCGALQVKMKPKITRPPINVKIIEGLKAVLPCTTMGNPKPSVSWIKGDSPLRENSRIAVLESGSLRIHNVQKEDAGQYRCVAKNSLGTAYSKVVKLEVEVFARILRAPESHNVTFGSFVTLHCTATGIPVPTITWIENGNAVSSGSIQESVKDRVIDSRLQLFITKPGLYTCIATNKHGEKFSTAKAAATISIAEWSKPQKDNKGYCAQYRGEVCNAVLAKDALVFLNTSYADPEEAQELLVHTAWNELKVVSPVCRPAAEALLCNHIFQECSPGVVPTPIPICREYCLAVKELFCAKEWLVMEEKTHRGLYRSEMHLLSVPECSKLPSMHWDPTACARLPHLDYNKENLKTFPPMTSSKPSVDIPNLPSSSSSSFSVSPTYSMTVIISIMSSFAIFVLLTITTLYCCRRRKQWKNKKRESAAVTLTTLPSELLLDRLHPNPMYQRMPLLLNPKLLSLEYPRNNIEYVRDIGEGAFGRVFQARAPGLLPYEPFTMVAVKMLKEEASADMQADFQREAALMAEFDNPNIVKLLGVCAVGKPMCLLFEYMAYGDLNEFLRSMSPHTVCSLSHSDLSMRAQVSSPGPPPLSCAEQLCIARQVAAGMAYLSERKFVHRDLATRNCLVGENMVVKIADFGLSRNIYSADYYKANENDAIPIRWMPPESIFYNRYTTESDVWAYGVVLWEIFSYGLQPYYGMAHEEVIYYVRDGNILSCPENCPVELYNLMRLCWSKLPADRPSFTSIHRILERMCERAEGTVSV
Particulars: at 1 µM.

For assay [5], the target named is T2, Muscle, skeletal receptor tyrosine-protein kinase (Homo sapiens). The settings on record: at 10 µM.
Assay [6] concerns the target Serine/threonine-protein kinase tousled-like 2 (Homo sapiens) (UniProt Q86UE8). The settings on record: at 1 µM.
Assay [7] has the same target. The settings on record: at 10 µM.
The target in assay [8] is T3, Tyrosine-protein kinase Mer (Homo sapiens) (UniProt Q12866).
T3 sequence (whole entry): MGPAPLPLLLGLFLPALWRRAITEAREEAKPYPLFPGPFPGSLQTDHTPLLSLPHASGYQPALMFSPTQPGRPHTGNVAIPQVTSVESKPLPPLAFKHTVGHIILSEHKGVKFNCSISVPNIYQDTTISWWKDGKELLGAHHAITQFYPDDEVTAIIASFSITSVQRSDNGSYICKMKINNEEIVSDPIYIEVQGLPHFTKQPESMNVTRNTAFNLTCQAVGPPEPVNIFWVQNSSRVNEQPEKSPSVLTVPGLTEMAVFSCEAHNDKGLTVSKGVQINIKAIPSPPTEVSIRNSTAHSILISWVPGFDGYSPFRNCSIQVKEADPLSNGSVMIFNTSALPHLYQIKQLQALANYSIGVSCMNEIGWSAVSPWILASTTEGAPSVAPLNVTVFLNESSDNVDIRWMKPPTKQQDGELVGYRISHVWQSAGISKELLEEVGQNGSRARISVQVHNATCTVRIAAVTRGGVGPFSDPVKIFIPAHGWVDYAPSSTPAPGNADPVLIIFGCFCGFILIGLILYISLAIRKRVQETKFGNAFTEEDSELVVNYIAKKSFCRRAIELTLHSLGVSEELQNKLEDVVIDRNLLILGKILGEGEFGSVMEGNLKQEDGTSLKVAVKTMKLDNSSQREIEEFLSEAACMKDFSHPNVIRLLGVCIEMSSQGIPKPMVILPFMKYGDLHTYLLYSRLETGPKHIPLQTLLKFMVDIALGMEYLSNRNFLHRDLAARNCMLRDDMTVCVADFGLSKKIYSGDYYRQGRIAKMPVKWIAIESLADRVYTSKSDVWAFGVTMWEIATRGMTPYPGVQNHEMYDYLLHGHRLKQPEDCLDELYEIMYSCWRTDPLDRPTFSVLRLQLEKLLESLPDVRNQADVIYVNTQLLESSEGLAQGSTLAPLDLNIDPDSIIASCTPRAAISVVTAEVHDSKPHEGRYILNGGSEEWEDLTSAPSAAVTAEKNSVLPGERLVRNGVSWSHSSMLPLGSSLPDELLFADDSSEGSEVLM
The settings on record: at 1 µM.

The target of assay [9] is T3, Tyrosine-protein kinase Mer (Homo sapiens). The settings on record: at 10 µM.
For assay [10], the target named is Hepatocyte growth factor receptor (Homo sapiens) (UniProt P08581). Particulars: at 1 µM.
Assay [11] has as its target MAP kinase-interacting serine/threonine-protein kinase 2 (Homo sapiens) (UniProt Q9HBH9). Particulars: at 1 µM.
Assay [12] addresses T4, Serine/threonine-protein kinase Nek11 (Homo sapiens) (UniProt Q8NG66).
T4 sequence (whole entry): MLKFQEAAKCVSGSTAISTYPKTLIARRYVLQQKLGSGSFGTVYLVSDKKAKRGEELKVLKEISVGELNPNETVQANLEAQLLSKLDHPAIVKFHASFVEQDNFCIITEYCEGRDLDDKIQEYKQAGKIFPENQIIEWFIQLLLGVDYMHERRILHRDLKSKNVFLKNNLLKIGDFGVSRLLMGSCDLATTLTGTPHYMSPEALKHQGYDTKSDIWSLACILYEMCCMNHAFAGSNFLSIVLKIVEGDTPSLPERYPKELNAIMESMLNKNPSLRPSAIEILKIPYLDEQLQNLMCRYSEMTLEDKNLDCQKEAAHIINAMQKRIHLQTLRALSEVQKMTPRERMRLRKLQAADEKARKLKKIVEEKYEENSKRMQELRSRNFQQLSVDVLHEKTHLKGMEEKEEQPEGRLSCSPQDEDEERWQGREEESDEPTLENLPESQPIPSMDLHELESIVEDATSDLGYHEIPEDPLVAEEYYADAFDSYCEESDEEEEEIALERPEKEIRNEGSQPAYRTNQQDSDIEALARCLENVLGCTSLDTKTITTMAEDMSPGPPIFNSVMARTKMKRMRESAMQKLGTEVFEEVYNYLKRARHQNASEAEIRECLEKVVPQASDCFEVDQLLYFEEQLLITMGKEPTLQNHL
The settings on record: at 1 µM.

For assay [13], the target named is T5, Serine/threonine-protein kinase Nek2 (Homo sapiens) (UniProt P51955).
T5 sequence (whole entry): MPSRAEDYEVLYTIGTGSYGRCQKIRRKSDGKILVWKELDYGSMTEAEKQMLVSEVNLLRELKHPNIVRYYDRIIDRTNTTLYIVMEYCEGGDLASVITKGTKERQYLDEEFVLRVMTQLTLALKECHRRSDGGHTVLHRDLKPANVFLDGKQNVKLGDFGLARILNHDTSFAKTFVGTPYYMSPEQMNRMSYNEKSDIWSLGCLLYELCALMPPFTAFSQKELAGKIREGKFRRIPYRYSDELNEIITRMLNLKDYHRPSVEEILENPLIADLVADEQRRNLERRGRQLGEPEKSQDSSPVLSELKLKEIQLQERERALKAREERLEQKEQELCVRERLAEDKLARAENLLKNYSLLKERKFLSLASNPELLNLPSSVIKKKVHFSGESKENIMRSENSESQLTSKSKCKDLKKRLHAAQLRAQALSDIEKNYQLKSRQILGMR
Particulars: at 1 µM.

Assay [14] addresses T5, Serine/threonine-protein kinase Nek2 (Homo sapiens). Particulars: at 10 µM.
Assay [15] addresses T6, Serine/threonine-protein kinase Nek3 (Homo sapiens) (UniProt P51956).
T6 sequence (whole entry): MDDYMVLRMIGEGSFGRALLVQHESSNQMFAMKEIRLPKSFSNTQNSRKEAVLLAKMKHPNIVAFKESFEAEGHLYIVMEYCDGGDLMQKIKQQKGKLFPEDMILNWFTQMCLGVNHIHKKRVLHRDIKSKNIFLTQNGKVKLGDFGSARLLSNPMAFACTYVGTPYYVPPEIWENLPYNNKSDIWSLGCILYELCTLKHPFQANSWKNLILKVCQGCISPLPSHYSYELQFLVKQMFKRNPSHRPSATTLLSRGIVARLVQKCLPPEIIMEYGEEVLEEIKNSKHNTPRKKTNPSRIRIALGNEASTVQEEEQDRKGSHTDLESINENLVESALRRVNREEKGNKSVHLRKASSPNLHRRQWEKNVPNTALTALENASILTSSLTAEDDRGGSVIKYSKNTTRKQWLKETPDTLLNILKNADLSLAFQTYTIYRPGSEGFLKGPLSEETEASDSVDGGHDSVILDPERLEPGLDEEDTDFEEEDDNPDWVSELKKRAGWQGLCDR
Particulars: at 1 µM.

Assay [16] deals with T6, Serine/threonine-protein kinase Nek3 (Homo sapiens). Particulars: at 10 µM.
In assay [17] the target is T7, Testis-specific serine/threonine-protein kinase 1 (Homo sapiens) (UniProt Q9BXA7).
T7 sequence (whole entry): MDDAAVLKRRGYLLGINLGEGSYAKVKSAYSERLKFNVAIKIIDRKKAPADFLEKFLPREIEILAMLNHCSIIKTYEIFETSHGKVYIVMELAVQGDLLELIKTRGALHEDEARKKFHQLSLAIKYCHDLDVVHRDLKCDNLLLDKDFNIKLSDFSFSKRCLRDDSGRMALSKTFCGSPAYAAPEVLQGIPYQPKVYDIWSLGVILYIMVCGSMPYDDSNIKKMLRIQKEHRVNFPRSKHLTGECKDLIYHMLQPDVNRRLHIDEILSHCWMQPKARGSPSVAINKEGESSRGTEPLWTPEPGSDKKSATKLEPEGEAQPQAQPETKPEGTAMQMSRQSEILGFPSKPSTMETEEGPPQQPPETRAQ
The settings on record: at 1 µM.

Assay [18] has as its target T7, Testis-specific serine/threonine-protein kinase 1 (Homo sapiens). The settings on record: at 10 µM.
In assay [19] the target is T1, Testis-specific serine/threonine-protein kinase 2 (Homo sapiens). The settings on record: at 10 µM.
Assay [20] addresses T4, Serine/threonine-protein kinase Nek11 (Homo sapiens). Particulars: at 10 µM.

Sequence of MAP kinase-interacting serine/threonine-protein kinase 2 (Homo sapiens) (Q9HBH9 whole entry, looked up): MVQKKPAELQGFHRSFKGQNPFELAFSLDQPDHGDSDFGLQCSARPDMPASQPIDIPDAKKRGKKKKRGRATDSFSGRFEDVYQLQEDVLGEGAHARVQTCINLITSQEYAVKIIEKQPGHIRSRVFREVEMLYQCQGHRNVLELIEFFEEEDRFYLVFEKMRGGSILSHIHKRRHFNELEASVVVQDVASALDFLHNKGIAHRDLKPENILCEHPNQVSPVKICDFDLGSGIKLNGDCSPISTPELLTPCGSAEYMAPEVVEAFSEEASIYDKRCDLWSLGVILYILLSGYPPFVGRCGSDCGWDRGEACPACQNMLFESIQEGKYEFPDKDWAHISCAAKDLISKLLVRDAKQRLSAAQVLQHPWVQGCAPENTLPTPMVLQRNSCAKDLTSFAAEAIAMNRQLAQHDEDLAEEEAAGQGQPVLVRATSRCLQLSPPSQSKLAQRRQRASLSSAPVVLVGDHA
Sequence of Serine/threonine-protein kinase tousled-like 2 (Homo sapiens) (Q86UE8 whole entry, looked up): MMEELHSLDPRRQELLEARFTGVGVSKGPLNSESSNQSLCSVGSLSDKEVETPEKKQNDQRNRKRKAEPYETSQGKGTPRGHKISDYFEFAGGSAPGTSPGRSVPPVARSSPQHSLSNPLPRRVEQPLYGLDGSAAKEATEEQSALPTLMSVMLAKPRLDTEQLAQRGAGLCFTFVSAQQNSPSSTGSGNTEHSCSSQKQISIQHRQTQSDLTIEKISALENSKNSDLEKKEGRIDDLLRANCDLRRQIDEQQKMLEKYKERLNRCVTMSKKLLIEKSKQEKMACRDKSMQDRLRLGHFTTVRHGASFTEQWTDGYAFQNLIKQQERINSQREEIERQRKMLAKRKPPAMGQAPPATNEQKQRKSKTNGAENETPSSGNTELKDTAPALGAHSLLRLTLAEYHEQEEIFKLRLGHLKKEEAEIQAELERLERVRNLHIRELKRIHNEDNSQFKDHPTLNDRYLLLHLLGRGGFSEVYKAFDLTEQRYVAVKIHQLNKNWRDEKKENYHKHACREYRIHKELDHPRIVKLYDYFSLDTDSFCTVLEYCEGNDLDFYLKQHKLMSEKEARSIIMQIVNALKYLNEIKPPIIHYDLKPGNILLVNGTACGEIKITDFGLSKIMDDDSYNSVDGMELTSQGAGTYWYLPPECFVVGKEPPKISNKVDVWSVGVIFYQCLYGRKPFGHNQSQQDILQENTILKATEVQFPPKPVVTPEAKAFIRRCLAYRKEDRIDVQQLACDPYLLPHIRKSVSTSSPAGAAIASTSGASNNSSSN
Sequence of Hepatocyte growth factor receptor (Homo sapiens) (P08581 whole entry): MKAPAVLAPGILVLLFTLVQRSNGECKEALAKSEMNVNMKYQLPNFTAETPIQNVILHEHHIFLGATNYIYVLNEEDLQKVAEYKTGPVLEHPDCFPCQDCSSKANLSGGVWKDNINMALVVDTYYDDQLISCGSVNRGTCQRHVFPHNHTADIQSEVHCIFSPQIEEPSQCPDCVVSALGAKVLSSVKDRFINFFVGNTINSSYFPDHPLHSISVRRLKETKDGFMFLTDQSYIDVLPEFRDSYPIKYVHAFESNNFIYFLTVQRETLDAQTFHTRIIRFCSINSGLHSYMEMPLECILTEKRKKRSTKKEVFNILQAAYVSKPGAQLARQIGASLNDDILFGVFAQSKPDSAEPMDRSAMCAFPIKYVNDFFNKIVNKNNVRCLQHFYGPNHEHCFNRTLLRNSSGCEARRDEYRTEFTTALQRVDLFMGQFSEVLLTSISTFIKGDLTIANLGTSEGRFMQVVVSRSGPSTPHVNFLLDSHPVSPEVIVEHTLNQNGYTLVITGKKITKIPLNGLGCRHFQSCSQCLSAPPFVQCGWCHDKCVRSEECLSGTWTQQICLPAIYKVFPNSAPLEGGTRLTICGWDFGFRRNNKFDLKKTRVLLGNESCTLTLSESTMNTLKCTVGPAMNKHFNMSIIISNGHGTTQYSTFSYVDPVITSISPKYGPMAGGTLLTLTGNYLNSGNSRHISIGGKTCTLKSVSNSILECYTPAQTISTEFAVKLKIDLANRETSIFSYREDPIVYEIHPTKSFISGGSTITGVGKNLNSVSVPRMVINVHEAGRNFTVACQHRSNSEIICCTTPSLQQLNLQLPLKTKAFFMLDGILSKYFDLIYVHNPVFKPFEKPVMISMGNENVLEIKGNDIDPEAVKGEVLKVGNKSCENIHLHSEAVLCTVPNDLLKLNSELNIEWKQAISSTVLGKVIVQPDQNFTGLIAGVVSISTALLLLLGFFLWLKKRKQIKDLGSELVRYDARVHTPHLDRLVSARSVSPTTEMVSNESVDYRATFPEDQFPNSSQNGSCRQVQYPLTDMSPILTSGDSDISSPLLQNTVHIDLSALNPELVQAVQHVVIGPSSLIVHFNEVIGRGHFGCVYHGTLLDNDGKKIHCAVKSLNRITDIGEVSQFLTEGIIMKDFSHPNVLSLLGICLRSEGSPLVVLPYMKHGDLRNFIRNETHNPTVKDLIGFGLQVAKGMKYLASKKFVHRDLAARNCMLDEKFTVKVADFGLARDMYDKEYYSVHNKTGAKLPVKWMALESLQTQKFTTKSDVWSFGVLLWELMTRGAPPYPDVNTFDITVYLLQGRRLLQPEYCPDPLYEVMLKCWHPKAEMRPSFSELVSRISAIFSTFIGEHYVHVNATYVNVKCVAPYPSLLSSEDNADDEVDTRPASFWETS

A word on the residual activity: it is the signal under treatment as a percentage of the control signal. For the compound `O=C1c2ccccc2-[n+]2ccc3c([nH]c4ccccc43)c21`, the residual activity in assay [1] came out at 98%.

With `COc1ccc2c(c1)/C(=C/c1cnc[nH]1)C(=O)N2`, the residual activity in assay [2] stood at 42%; in assay [3], 40%; in assay [4], 80%; in assay [5], 27%; in assay [6] it was 63%; in assay [7], 11%.

In the case of `CC(C)c1nn(-c2c(Cl)cccc2Cl)c2nc(Cc3ccc(OCCO)cc3)[nH]c(=O)c12`, in [1], the residual activity turned out to be 93%.

As for `CO[C@H]1C[C@@H]2CC[C@@H](C)[C@@](O)(O2)C(=O)C(=O)N2CCCC[C@H]2C(=O)O[C@H]([C@H](C)C[C@@H]2CC[C@@H](O)[C@H](OC)C2)CC(=O)[C@H](C)/C=C(\C)[C@@H](O)[C@@H](OC)C(=O)[C@H](C)C[C@H](C)/C=C/C=C/C=C/1C`, in [1], the residual activity turned out to be 90%.

For the compound `N#Cc1cnc2cnc(NCc3cccnc3)cc2c1Nc1ccc(F)c(Cl)c1`, in [1], the residual activity was 14%.

For the compound `C[S+]([O-])c1ccc(-c2nc(-c3ccc(F)cc3)c(-c3ccncc3)[nH]2)cc1` (stereo unspecified), the residual activity in assay [8] came out at 117%; in [9], 105%; in assay [10] it was 123%; in assay [2], 68%; in [11], 103%; in assay [3], 87%. For the same compound, the residual activity in [4] turned out to be 143%; in assay [5], 95%; in assay [12], 90%; in assay [13] it was 114%; in assay [14] it was 118%; in assay [15], 104%. Further, the residual activity in assay [16] came to 104%; in assay [6], 113%; in assay [7], 109%; in assay [17], 106%; in assay [18], 94%; in assay [1] it was 94%. Besides, the residual activity in assay [19] turned out to be 100%.

For `CC(C)(C)c1cc(C=C(C#N)C#N)cc(Br)c1O`, the residual activity turned out to be 116% in [8]; 121% in [4]; 72% in assay [5]; 109% in assay [20]; 101% in assay [14]; 115% in assay [15]. In addition, the residual activity in assay [16] came to 109%; in assay [6], 112%; in assay [7], 98%; in assay [17], 105%; in [18] it was 101%; in assay [1], 113%.
